Source: PubChem BioAssay (NCI)
The panel holds about 83,000 compounds, 20% with a hit somewhere; the sample as a whole holds those more often.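 In brief: 96-well plates, 48 h treatment, single concentration, percent growth endpoint.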 Unmarked numbers belong to inactive results. Calls of active or inactive are those of the source. The calls were made as follows: active = growth percent below 10; inactive = the rest.

Assays:
Assay in all cases: NCI-60 one-dose screen, 48 h (100 = growth as untreated, 0 = no growth, -100 = all killed)
Settings in all cases: 10 µM unless noted
[1] = system: SK-MEL-2 melanoma
[2] = system: EKVX NSCLC
[3] = system: SN12C renal
[4] = system: UO-31 renal
[5] = system: TK-10 renal
[6] = system: ACHN renal
[7] = system: CAKI-1 renal
[8] = system: A498 renal
[9] = system: CCRF-CEM leukemia
[10] = system: MOLT-4 leukemia
[11] = system: SR leukemia
[12] = system: RPMI-8226 leukemia
[13] = system: OVCAR-8 ovarian
[14] = system: OVCAR-5 ovarian
[15] = system: OVCAR-4 ovarian
[16] = system: SK-OV-3 ovarian
[17] = system: IGROV1 ovarian
[18] = system: OVCAR-3 ovarian
[19] = system: HS 578T breast
[20] = system: NCI/ADR-RES ovarian

Row | Compound | growth [1] | growth [2] | growth [3] | growth [4] | growth [5] | growth [6] | growth [7] | growth [8] | growth [9] | growth [10] | growth [11] | growth [12] | growth [13] | growth [14] | growth [15] | growth [16] | growth [17] | growth [18] | growth [19] | growth [20]
1 | CC[C@]12C=CCN3CC[C@@]4(c5cc([C@H]6CCC(=O)N6)c(OC)cc5N(C)[C@H]4[C@@](O)(C(=O)OC)[C@@H]1OC(C)=O)[C@@H]32 | 98.4% [2.5 µM] | 111% [2.5 µM] | 96.9% [2.5 µM] | 86.3% [2.5 µM] | 106% [2.5 µM] | 90% [2.5 µM] | 94.4% [2.5 µM] | 116% [2.5 µM] | 99.6% [2.5 µM] | 102% [2.5 µM] | 92% [2.5 µM] | 114% [2.5 µM] | 103% [2.5 µM] | 88.4% [2.5 µM] | 104% [2.5 µM] | 91.1% [2.5 µM] | 103% [2.5 µM] | 112% [2.5 µM] | 113% [2.5 µM] | 107% [2.5 µM]
2 | COc1cc2c(cc1-c1c(C)noc1C)ncc1nc(C3CCCCC3)n([C@@H](C)COC(F)F)c12 | 64.4% | 39.2% | 55.3% | 23.6% | 28.9% | 37.8% | 26.7% | 1.93% (active) | 46.1% | 39.5% | 14.5% | 13.3% | 39.1% | 76.6% | 41.8% | 4.85% (active) | 43.8% | 35.6% | 14.3% | 37%
3 | C=C(C)[C@@H]1CC[C@]2(C(=O)N3CCN(C)CC3)CC[C@]3(C)[C@H](CC[C@@H]4[C@@]5(C)C/C(=C/c6ccc(C(F)(F)F)cc6)C(=O)C(C)(C)[C@@H]5CC[C@]43C)[C@@H]12 | 106% | 87.7% | 92.9% | 73.5% | 105% | 96.4% | 68.7% | 97.4% | 88% | 63.8% | 76.9% | 86.1% | 97.4% | 94.9% | 103% | 101% | 102% | 103% | 99.4% | 96.8%
4 | O=C1C(=O)c2ccccc2C(O)=C1CCCc1ccc(C2CCCCC2)cc1 | 104% | 60.2% | 43.2% | 75.9% | 52.5% | 37% | 19.7% | 56.7% | 9.07% (active) | 29.2% | 35.6% | 21.1% | 51.4% | 61.7% | 58.2% | 56.6% | 51.3% | 18% | 53.4% | 42.8%
5 | Cc1ccc(C)c2c1CCC2C(C)C (stereo not given) | 110% | 102% | 98.6% | 88.5% | 95.6% | 97.3% | 95.8% | 110% | 93.5% | 86.4% | 89.3% | 96.7% | 100% | 98.3% | 100% | 92.9% | 103% | 104% | 100% | 105%
6 | CC(=O)NC1=C(C#N)C(c2ccccc2Cl)c2c(ccc3ccccc23)O1 (stereo not given) | 59.2% | 63.5% | 70.8% | 49.8% | 141% | 65% | 37.2% | 56.2% | 60.8% | 50.2% | 37.1% | 55.5% | 82% | 86.3% | 88.8% | 85% | 46.1% | 41.2% | 74.9% | 33.8%
7 | C=C(C)[C@@H]1CC[C@]2(C(=O)NNC(=O)c3cccnc3)CC[C@]3(C)[C@H](CC[C@@H]4[C@@]5(C)CCCNC(C)(C)[C@@H]5CC[C@]43C)[C@@H]12 | 100% | 94.3% | 83.7% | 64% | 158% | 98.1% | 76% | 88.1% | 65.6% | 40.1% | 18.9% | 46.6% | 76.7% | 96.9% | 75.3% | 107% | 91% | 81.2% | 67.3% | 90.5%
8 | NC1=C(C/C(N)=N\O)C(c2ccccc2Cl)c2c(ccc3ccccc23)O1 (stereo not given) | 90.4% | 80.9% | 91.3% | 58.6% | 180% | 83% | 49.5% | 96.8% | 79.8% | 76% | 54.7% | 81.9% | 90.7% | 100% | 110% | 92.2% | 59.2% | 77.9% | 83.9% | 57.6%
9 | C=C(C)[C@@H]1CC[C@]2(C(=O)O)CC[C@]3(C)[C@H](CC[C@@H]4[C@@]5(C)C/C(=C/c6cccc(I)c6)C(=O)C(C)(C)[C@@H]5CC[C@]43C)[C@@H]12 | 11.2% | 24.9% | 31.1% | 23.6% | 29.6% | 30.5% | 11.9% | 22.1% | 25.6% | 13% | 24% | 9.91% (active) | 20.5% | 81.3% | 3.26% (active) | 24.2% | 47.6% | 5.15% (active) | 43.9% | 31.5%
10 | N#Cc1cnc2cc(OC[C@@H](O)CO)c(NC(=O)CC3CSSC3)cc2c1Nc1ccc(OCc2cccc(F)c2)c(Cl)c1 | -67.7% (active) | -68% (active) | -70.3% (active) | 50.5% | -60.5% (active) | 3.6% (active) | 62.7% | -62% (active) | -46.4% (active) | -50.4% (active) | 1.96% (active) | -29.7% (active) | -48.2% (active) | -72.8% (active) | -64.4% (active) | -86.2% (active) | -56% (active) | -81.3% (active) | -39.8% (active) | 85.9%
11 | Cc1cc2nc3c4cc(N)ccc4n(CCN(C)C)c3nc2cc1C | 17.6% | 16.8% | 8.2% (active) | -6.21% (active) | 41.3% | -9.44% (active) | -3% (active) | 46.3% | 23.8% | 3.65% (active) | -0.184% (active) | -7.46% (active) | 13.7% | 18.5% | 14.6% | 18.4% | 3.64% (active) | 22.3% | 41.8% | 2.88% (active)
12 | CCc1cccc(CC)c1NC(=O)c1sc2nc3c(cc2c1N)CCCC3 | 56.3% | 88.9% | 83.5% | 57.7% | 90.5% | 71.8% | 64.6% | 40.2% | 60.7% | 61.9% | 18.2% | 85.8% | 84.7% | 95.3% | 78.2% | 81.9% | 64.5% | 54.6% | 65.2% | 45.3%
13 | CN(C)c1ccc(N=C2C=CC(=O)C=C2)cc1 | 97.1% | 75.3% | 92% | 73.7% | 111% | 69.3% | 81% | 93.1% | 75.5% | 51.3% | 25.9% | 61.1% | 81.7% | 120% | 70.4% | 99.7% | 96.5% | -14.8% (active) | 72.5% | 90.8%
